Reference: ChEMBL document CHEMBL3988442, “University of Dundee, Small-Polar-MMV Screening Library” (2021)

Tests used:
[1] = target: T1, Aspartate--tRNA(Asp/Asn) ligase (Mycobacterium tuberculosis (strain ATCC 25618 / H37Rv)) (UniProt P9WFW3); experiment: Assay for Asp RNA synthetase-1 from Mycobacterium tuberculosis; type: functional; design: scale not given: direction of the effect not stated beside the values; details: 30 µM; note: in the data most compounds retested in dose-response had high values
T1 sequence (whole entry): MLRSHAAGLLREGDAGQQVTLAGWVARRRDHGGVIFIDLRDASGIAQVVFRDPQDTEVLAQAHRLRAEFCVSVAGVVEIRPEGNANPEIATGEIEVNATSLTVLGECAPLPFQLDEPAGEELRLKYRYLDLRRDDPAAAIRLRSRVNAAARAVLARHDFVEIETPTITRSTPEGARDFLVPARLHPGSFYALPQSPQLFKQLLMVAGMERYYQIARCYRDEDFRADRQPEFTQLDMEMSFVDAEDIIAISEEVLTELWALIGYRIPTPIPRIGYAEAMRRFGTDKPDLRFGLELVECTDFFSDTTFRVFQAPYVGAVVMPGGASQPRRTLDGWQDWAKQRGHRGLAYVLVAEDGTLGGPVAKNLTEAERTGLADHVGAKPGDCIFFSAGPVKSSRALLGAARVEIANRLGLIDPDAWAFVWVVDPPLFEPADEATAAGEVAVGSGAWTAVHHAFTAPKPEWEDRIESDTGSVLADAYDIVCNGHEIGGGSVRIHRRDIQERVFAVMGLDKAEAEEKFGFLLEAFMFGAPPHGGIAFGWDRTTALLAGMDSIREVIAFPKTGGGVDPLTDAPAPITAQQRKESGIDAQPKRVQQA

[2] = target: Shiga toxin 2 (Escherichia coli O157:H7) (UniProt P09385+P09386); experiment: E. coli 0.157:H7 Shiga Toxin SOP - stx2 screening assay; type: functional; design: scale not given: direction of the effect not stated beside the values; details: 30 µM

O=C(c1ccc[nH]1)N1CCn2cc(Cn3cncn3)nc2C1
Percent Effect [1]: 1.43% | Percent Effect [2]: -6.64%

Cc1cc(=O)n2ncnc2n1CC(O)c1ccccc1Cl (configuration not stated)
Percent Effect [1]: -0.03% | Percent Effect [2]: -19.6%

CSCCC(=O)N1CCC(Oc2cc(C)ccc2F)(C(=O)O)CC1
Percent Effect [1]: -1.34% | Percent Effect [2]: -3.19%

Cn1c(Cn2cccn2)nnc1C1CCN(Cc2cccnc2N)CC1
Percent Effect [1]: -5.74% | Percent Effect [2]: -18.3%

Cc1ccc(C(=O)N2CCN(C(=O)Nc3ccccn3)CC2)o1
Percent Effect [1]: 4.09% | Percent Effect [2]: 10.3%

Cc1ccc(N2CC3(CCN(c4nccs4)C3)C2)nn1
Percent Effect [1]: -3.76% | Percent Effect [2]: -64.2%

CC1CN(CC(=O)NC2CCCC2)CCN1c1ccc2nncn2n1 (configuration not stated)
Percent Effect [1]: -3.52% | Percent Effect [2]: -41.8%

CCN1C[C@H]2CCN(C(C)=O)CC[C@H]2S1(=O)=O
Percent Effect [1]: -0.319% | Percent Effect [2]: -50.9%

COC(=O)C(c1cc(F)ccc1F)N(C)C(=O)c1cccnc1O (configuration not stated)
Percent Effect [1]: -4.32% | Percent Effect [2]: 8.11%

O=C(CN1CCCCCCC1=O)NCc1ccccn1
Percent Effect [1]: -0.137% | Percent Effect [2]: -35.3%

CN(C)C(CNS(=O)(=O)c1ccc(F)cc1F)c1cccn1C (configuration not stated)
Percent Effect [1]: 0.719% | Percent Effect [2]: -2.1%

CC(=O)NC1CCCN(C(=O)NCc2cccnc2-n2cccn2)C1 (configuration not stated)
Percent Effect [1]: -3.6% | Percent Effect [2]: -14.7%

CN(C)C(=O)Cc1ccc(NC(=O)NC2CCCCC2)cc1
Percent Effect [1]: -1.13% | Percent Effect [2]: 1.55%

c1ccc(C(OCCNC2CCc3ncnn3C2)c2ccccc2)cc1 (configuration not stated)
Percent Effect [1]: 2.94% | Percent Effect [2]: -14.7%

CCC(O)CN1CCN(C(=O)c2cccn2Cc2ccccc2)CC1 (configuration not stated)
Percent Effect [1]: -0.0571% | Percent Effect [2]: 16.8%

CC(C)[C@H](NC(=O)NC1CCS(=O)(=O)C1)C(=O)Nc1cccnc1 (some centres not stated)
Percent Effect [1]: -0.929% | Percent Effect [2]: -52.8%

Fc1ccc(CN2CCO[C@H]3[C@H](OCCN4CCCC4)CC[C@@H]32)cc1
Percent Effect [1]: 2.94% | Percent Effect [2]: -20.2%

COCCC(=O)N1CC2(CCN(Cc3ccoc3)C2)C1
Percent Effect [1]: 5.6% | Percent Effect [2]: -19.5%

Cc1nc(CN2CCCN(CCOc3cccc(C#N)c3)CC2)no1
Percent Effect [1]: 5.09% | Percent Effect [2]: 19.3%

COc1ccccc1CN1CC[C@]2(C[C@H](OC)CO2)C1
Percent Effect [1]: -1.25% | Percent Effect [2]: -21.1%

CCCNC(=O)c1cc2c([nH]c1=O)CC(c1cccs1)CC2=O (configuration not stated)
Percent Effect [1]: -5.46% | Percent Effect [2]: -20.3%

COc1cccc(C(=O)N2CCCC(C(=O)CCc3ccccc3)C2)c1 (configuration not stated)
Percent Effect [1]: 4.2% | Percent Effect [2]: -7.01%

O=C(CCc1nccs1)N1CCN(c2cccnn2)CC1
Percent Effect [1]: -2.05% | Percent Effect [2]: 12.9%

Cc1nc(C)n(CC2CCCN(Cc3nc(C4CC4)no3)C2)n1 (configuration not stated)
Percent Effect [1]: 4.92% | Percent Effect [2]: 7.13%

Cc1nc(C2CCCN2CCCS(=O)(=O)N(C)C)no1 (configuration not stated)
Percent Effect [1]: -1.34% | Percent Effect [2]: -7.71%

COc1ccc(CC(=O)N2CCCN(c3ccc(C#N)cc3)CC2)cc1
Percent Effect [1]: 5.93% | Percent Effect [2]: -7.8%

CCOCC(O)CN1CCN(C(=O)c2ccnc(N(C)C)c2)CC1 (configuration not stated)
Percent Effect [1]: -2.58% | Percent Effect [2]: -13.4%

CCc1nc(C2CCCN(C(=O)c3cccc4c3ccn4C)C2)no1 (configuration not stated)
Percent Effect [1]: -0.845% | Percent Effect [2]: 4.78%

CN(C)c1ncccc1CNC(=O)N1CCCC1c1ccsc1 (configuration not stated)
Percent Effect [1]: 2.25% | Percent Effect [2]: 5.76%

CN(Cc1cn2c(n1)CN(CC1CC1)CC2)Cc1ccco1
Percent Effect [1]: 3.75% | Percent Effect [2]: -1.46%

CN(CCN1CCOCC1)C(=O)CCCc1ccccc1
Percent Effect [1]: -6.41% | Percent Effect [2]: 0.944%

CCOC(=O)NC(C(=O)NCc1ccc(N2CCCCC2)nc1)C(C)C (configuration not stated)
Percent Effect [1]: -3.06% | Percent Effect [2]: 21.9%

COc1ccc(C2CC(=O)Nc3c2nc2n3CCCC2)cc1O (configuration not stated)
Percent Effect [1]: -2% | Percent Effect [2]: -3.52%

OC(COCc1cccs1)CN1CCC(c2ccn[nH]2)CC1 (configuration not stated)
Percent Effect [1]: 1.71% | Percent Effect [2]: -8.34%

Cc1ccc(N(CC(=O)c2ccc(Br)cc2)C2=NCCCCC2)cc1
Percent Effect [1]: 0.479% | Percent Effect [2]: -13.7%

Cc1cnn(C2CCCN(C(=O)c3cnc4ccccc4n3)C2)c1 (configuration not stated)
Percent Effect [1]: 9.11% | Percent Effect [2]: 25.1%

CCOC(CC)C(=O)NCc1ccnc(Oc2ccc(F)cc2)c1 (configuration not stated)
Percent Effect [1]: 0.301% | Percent Effect [2]: 5.28%

O=C(c1ccccn1)N1CCc2c(nc(N3CCCC3)[nH]c2=O)C1
Percent Effect [1]: -2.28% | Percent Effect [2]: -39.9%

CN1C(=O)C(c2cccnc2)CC12CCN(C(=O)c1cccn1C)CC2 (configuration not stated)
Percent Effect [1]: 0.99% | Percent Effect [2]: -12.3%

Cc1ccc(=O)n(CC2(O)CCN(Cc3cc(C)c(O)c(C)c3)CC2)n1
Percent Effect [1]: -3.32% | Percent Effect [2]: -78.5%

COc1ccccc1OCC(=O)NCC(O)(c1ccccc1)C1CC1 (configuration not stated)
Percent Effect [1]: -1.26% | Percent Effect [2]: 6.19%

O=C(c1ccc(-n2cccn2)nc1)N1CCCN(c2cccnn2)CC1
Percent Effect [1]: -4.61% | Percent Effect [2]: 3.17%

O=S(=O)(C1CC1)N1CCO[C@H]2[C@H](OCCN3CCCC3)CC[C@@H]21
Percent Effect [1]: 2.59% | Percent Effect [2]: -32.7%

CC(Cn1cccn1)NC(=O)NCCc1cnn(C)c1 (configuration not stated)
Percent Effect [1]: -2.54% | Percent Effect [2]: -3.5%

c1ccc(-n2ncc(CNC3CCc4ncnn4C3)n2)cc1 (configuration not stated)
Percent Effect [1]: 1.39% | Percent Effect [2]: -16.9%

Cc1nn(C)c(C)c1CCC(=O)N1CCCC1Cn1cccn1 (configuration not stated)
Percent Effect [1]: -0.943% | Percent Effect [2]: 2.75%
